Test [1] can be described thus: qHTS assay to identify small molecule antagonists of the thyroid receptor (TR) signaling pathway - cell viability counter screen (AID 743064). Note: nearly all actives have a fitted effect of over 50% in size. Note: potency is the fitted concentration of half-maximal effect. In short, it runs like this:
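In rat pituitary GH3.TRE-Luc reporter cells co-exposed to compound and 1 nM T3 for 23.5 h, cytotoxicity was assessed with CellTiter-Fluor in the same wells, read by fluorescence.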

Test [2] is described as follows: qHTS assay to identify small molecule antagonists of the thyroid receptor (TR) signaling pathway (AID 743065). Note: nearly all actives have a fitted effect of over 55% in size. Note: potency is the fitted concentration of half-maximal effect. In short, it runs like this:
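Antagonism measured as loss of luciferase signal in GH3 cells stably carrying a TRE-luciferase reporter, co-treated with compound and T3 (1 nM final) for 23.5 h at 37 C. Viability was read in the same well by CellTiter-Fluor.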

Test [3] relates to thyroid hormone receptor (rat, GH3 cells). Nature of the test: qHTS assay to identify small molecule agonists of the thyroid receptor (TR) signaling pathway (AID 743066; calls by dose curve).
Test [4] addresses Estrogen receptor (Homo sapiens) (UniProt P03372). The test can be described thus: qHTS assay to identify small molecule antagonists of the estrogen receptor alpha (ER-alpha) signaling pathway (AID 743069; active = well fitted curve in the direction sought with a large enough effect in the signal ratio in the repeat runs, not every such curve was filed as active; the % refers to the signal ratio). In short, it runs like this:
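ER-alpha-UAS-bla GripTite HEK293 line; 2% charcoal-stripped FBS overnight; plated, 4 hr 37C/5% CO2; cpd in DMSO + 17beta-estradiol, 18 hr 37C; LiveBLAzer B/G FRET substrate 2 hr RT; fluorescence intensity.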

Test [5] in a line: qHTS assay to identify small molecule antagonists of the estrogen receptor alpha (ER-alpha) signaling pathway - cell viability counter screen (AID 743074; calls by dose curve;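 note: HEK293 cells carrying ER-alpha-UAS-bla reporter stimulated with 17beta-estradiol; nearly all actives have a fitted effect of over 45% in size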; note: potency is the fitted concentration of half-maximal effect).
In test [6] the target is Estrogen receptor (Homo sapiens) (UniProt P03372). The test can be described thus: qHTS assay to identify small molecule agonists of the estrogen receptor alpha (ER-alpha) signaling pathway (AID 743075; calls by dose curve;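 note: HEK293 GripTite cells with ER-alpha and UAS-driven beta-lactamase reporter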).
Chain of Estrogen receptor (Homo sapiens) (P03372 whole entry, looked up): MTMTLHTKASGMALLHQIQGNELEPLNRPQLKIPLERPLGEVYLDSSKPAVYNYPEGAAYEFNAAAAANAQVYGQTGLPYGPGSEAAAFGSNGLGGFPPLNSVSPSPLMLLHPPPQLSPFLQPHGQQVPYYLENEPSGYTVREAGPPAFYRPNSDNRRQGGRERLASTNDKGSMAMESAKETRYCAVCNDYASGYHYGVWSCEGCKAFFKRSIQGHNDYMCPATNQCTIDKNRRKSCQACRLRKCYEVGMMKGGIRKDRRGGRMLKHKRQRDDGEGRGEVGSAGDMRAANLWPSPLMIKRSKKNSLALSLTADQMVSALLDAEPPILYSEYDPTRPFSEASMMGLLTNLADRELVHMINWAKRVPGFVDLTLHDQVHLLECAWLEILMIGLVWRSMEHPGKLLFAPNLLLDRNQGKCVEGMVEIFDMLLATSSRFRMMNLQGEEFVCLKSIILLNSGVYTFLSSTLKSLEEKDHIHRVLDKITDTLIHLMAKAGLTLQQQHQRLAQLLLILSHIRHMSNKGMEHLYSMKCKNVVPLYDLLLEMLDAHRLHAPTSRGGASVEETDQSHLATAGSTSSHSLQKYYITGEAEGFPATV
Test [7] shares this target. Nature of the test: qHTS assay to identify small molecule agonists of the estrogen receptor alpha (ER-alpha) signaling pathway using the BG1 cell line (AID 743079). Note: nearly all actives have a fitted effect of over 20% in size.
Test [8] in a line: qHTS assay to identify small molecule antagonists of the estrogen receptor alpha (ER-alpha) signaling pathway using the BG1 cell line (AID 743080; calls by dose curve;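 note: BG1 cells stimulated with 17beta-estradiol alongside compound; series mostly up to about 70 µM; nearly all actives have a fitted effect of over 25% in size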). In short, it runs like this: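 BG1Luc4E2, endogenous ER-alpha, 4xERE-luc; 5 d charcoal-stripped FBS, phenol red free; 24 h plating; cpd + 17beta-estradiol 21.5 h, 37 C/5% CO2; CellTiter-Fluor viability 30 min, then ONE-Glo luciferase 30 min RT.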

A short description of test [9]: qHTS assay to identify small molecule antagonists of the estrogen receptor alpha (ER-alpha) signaling pathway using the BG1 cell line - cell viability counter screen (AID 743081).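 Note: compound given together with 17beta-estradiol as the ER stimulus; series mostly up to about 70 µM; nearly all actives have a fitted effect of over 45% in size.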
Test [10] deals with Aromatase (Homo sapiens) (UniProt P11511). Nature of the test: qHTS assay to identify aromatase inhibitors (AID 743083). Note: series mostly up to about 70 µM; nearly all actives have a fitted effect of over 55% in size.
Chain of Aromatase (Homo sapiens) (P11511 whole entry, looked up): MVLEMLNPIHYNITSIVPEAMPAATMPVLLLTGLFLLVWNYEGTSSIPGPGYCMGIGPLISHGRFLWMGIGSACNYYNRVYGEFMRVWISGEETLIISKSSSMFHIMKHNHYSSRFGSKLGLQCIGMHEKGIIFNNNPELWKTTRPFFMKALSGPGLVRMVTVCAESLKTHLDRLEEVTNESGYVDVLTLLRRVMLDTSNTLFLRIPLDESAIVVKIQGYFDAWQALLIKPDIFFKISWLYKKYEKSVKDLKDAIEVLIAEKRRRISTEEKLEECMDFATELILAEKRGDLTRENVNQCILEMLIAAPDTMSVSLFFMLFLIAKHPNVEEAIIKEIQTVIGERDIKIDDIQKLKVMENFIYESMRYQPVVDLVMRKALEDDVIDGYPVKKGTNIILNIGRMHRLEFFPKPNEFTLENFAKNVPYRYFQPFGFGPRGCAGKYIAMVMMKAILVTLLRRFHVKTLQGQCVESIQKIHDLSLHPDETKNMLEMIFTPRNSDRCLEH

Data on 24 compounds can be found in PubChem BioAssay (Tox21).

Values joined by “and” are separate entries in the source; they are usually repeats but may differ in a detail not shown here. Equal values may be shown once. Results filed as inconclusive are left out. Active and inactive are the calls of the source. Unless noted, calls come from the whole dose curve; as a rule, active = well fitted curve in the direction sought with a large enough effect in the repeat runs; inconclusive = weak or mixed curves; inactive = no such curve, though single readings can be large; an effect the other way counts as inactive or inconclusive.

For the compound `CN1C(CSCC(F)(F)F)Nc2cc(Cl)c(S(N)(=O)=O)cc2S1(=O)=O` (stereo unspecified), the Potency entry in [1], in test [2], in [3], in [4], in test [5] and in [6] was “inactive” each time. In addition, the Potency result in test [7], in test [8], in [9] and in test [10] was “inactive” each time.

`COc1cc(NCc2ccc3nc(N)nc(N)c3c2C)cc(OC)c1OC`: the Potency was 8.41 µM (active) in test [1], 668 nM (active) in test [2] and 0.213 µM (active) in test [5]. Further, the Potency result in test [3], in [4], in test [6] and in test [7] was “inactive” each time.

For the compound `Nc1ccc(NC(=O)c2ccc(N)cc2)cc1`, the Potency entry in [1], in test [2], in test [3], in [4], in [5] and in test [6] was “inactive” each time. The Potency entry in test [7], in test [8] and in test [9] was “inactive” in each case.

For the compound `CC(=O)OCCC1CCCCC1`, the Potency entry in test [1], in test [2], in [3], in test [4], in test [5] and in [6] was “inactive” throughout. The Potency entry in test [7], in [8], in test [9] and in test [10] was “inactive” throughout.

Regarding `CC(C)c1ccc(C#N)cc1`, the Potency result in [1], in [2], in test [3], in test [4], in test [5] and in test [6] was “inactive” throughout. The Potency entry in test [7], in test [8], in test [9] and in test [10] was “inactive” throughout.

On to `CC(=O)NNC(C)=O`, for which the Potency entry in test [1], in [2], in test [3], in [4], in [5] and in [6] was “inactive” throughout. In addition, the Potency result in test [7], in [8], in test [9] and in test [10] was “inactive” throughout.

As to `OCC(CO)n1cnc(-c2ccc(F)cc2)c1-c1ccnc(Oc2ccccc2)n1`, the Potency entry in [1], in [2], in [3], in test [4], in [5] and in test [6] was “inactive” throughout. The Potency entry in test [7], in test [8], in test [9] and in test [10] was “inactive” in each case.

In the case of `CCN(CC)C(=O)/C(C#N)=C/c1cc(O)c(O)c([N+](=O)[O-])c1`, the Potency entry in test [1], in test [2], in test [3], in test [4], in test [5] and in [6] was “inactive” each time. For the same compound, the Potency entry in test [7], in test [8], in test [9] and in test [10] was “inactive” throughout.

As to `O=C(O)c1cccc(C[C@@H]2COc3ccc(OCc4nc5cc(F)ccc5s4)cc3[C@@H]2O)c1`, the Potency entry in [1], in test [2], in test [3], in [4], in test [5] and in test [6] was “inactive” in each case. The Potency result in test [7], in test [8], in test [9] and in [10] was “inactive” in each case.

As for `CC(C)N(C)C`, the Potency entry in test [1], in test [2], in test [3], in test [4], in test [5] and in [6] was “inactive” each time. For the same compound, the Potency result in test [7], in [8], in test [9] and in [10] was “inactive” each time.

For the compound `COc1ccc2nc(S(=O)Cc3ncc(C)c(OC)c3C)[nH]c2c1` (stereo unspecified), the Potency entry in test [1], in test [2], in [3], in test [4], in test [5] and in test [6] was “inactive” in each case. Also, the Potency result in test [7], in test [8], in test [9] and in test [10] was “inactive” each time.

Regarding `CCC(CO)(CO)[N+](=O)[O-]`, the Potency entry in test [1], in test [2], in test [3], in test [4], in [5] and in test [6] was “inactive” each time. The Potency result in test [7], in [8], in test [9] and in test [10] was “inactive” each time.

`O=C(O)CO`: the Potency entry in [1], in test [2], in test [3], in [4], in test [5] and in [6] was “inactive” throughout. Moreover, the Potency result in [7], in test [8], in [9] and in test [10] was “inactive” in each case.

For the compound `CCSC(=O)N(CC)CC`, the Potency result in [1], in test [2], in test [3], in [4], in [5] and in test [6] was “inactive” in each case. In addition, the Potency entry in [7], in [8], in [9] and in test [10] was “inactive” throughout.

As for `C=CCOC(=O)COCCC(C)C`, the Potency result in [1], in test [2], in [3], in test [4], in [5] and in test [6] was “inactive” each time. Moreover, the Potency result in test [7], in [8], in test [9] and in test [10] was “inactive” throughout.

`CC1CCc2nccnc21` (stereo unspecified): the Potency entry in test [1], in test [2], in [3], in test [4], in test [5] and in test [6] was “inactive” throughout. Further, the Potency result in test [7], in test [8], in test [9] and in [10] was “inactive” in each case.

Take `CC[C@H]1OC(=O)[C@H](C)[C@@H](O[C@H]2C[C@@](C)(OC)[C@@H](O)[C@H](C)O2)[C@H](C)[C@@H](O[C@@H]2O[C@H](C)C[C@H](N(C)C)[C@H]2O)[C@](C)(O)C[C@@H](C)CN(C)[C@H](C)[C@@H](O)[C@]1(C)O`: the Potency in [1] is 29.8 µM (active) and 40.5 µM (active); in [2], 29.8 µM (active) and 36.1 µM (active). Further, the Potency entry in test [3], in [4], in [5], in test [6], in [7] and in [8] was “inactive” throughout. The Potency result in [9] and in test [10] was “inactive” each time.

`COc1ccc(CCN(C)CCCN2CCc3cc(OC)c(OC)cc3CC2=O)cc1OC`: the Potency result in [1], in test [2], in [3], in test [4], in test [5] and in [6] was “inactive” each time. Also, the Potency result in test [7], in test [8], in test [9] and in [10] was “inactive” in each case.

With `COC(=O)CC(C(C)=O)C(=O)OC` (stereo unspecified), the Potency result in [1], in test [2], in test [3], in [4], in test [5] and in test [6] was “inactive” each time. For the same compound, the Potency result in [7], in [8], in [9] and in test [10] was “inactive” throughout.

As to `CCN(CC)CCNC(=O)c1cc(Cl)c(N)cc1OC`, the Potency result in test [1], in test [2], in test [3], in [4], in test [5] and in test [6] was “inactive” throughout. For the same compound, the Potency entry in [7], in test [8], in test [9] and in test [10] was “inactive” each time.

In the case of `O=C(CCS)OCC(COC(=O)CCS)(COC(=O)CCS)COC(=O)CCS`, the Potency entry in [1], in test [2], in [3], in test [4], in test [5] and in [6] was “inactive” throughout. Moreover, the Potency result in test [7], in test [8], in [9] and in test [10] was “inactive” each time.

On to `COC(=O)c1sccc1S(N)(=O)=O`, for which the Potency result in test [1], in test [2], in test [3], in test [4], in test [5] and in test [6] was “inactive” in each case. Besides, the Potency result in [7], in [8], in test [9] and in test [10] was “inactive” in each case.

As for `COc1cc(NS(=O)(=O)c2ccc(N)cc2)nc(C)n1`, the Potency entry in test [1], in [2], in test [3], in [4], in test [5] and in test [6] was “inactive” throughout. For the same compound, the Potency result in test [7], in test [8], in test [9] and in test [10] was “inactive” in each case.

As for `CC(C)(C)C1(CCc2ccc(Cl)cc2)CO1` (stereo unspecified), the Potency result in test [1], in [2], in test [3], in test [4], in test [5] and in [6] was “inactive” throughout. Moreover, the Potency entry in test [7], in test [8], in test [9] and in [10] was “inactive” each time.
